Experiment [1] in a line: resazurin metabolic signal in HepG2 cells – cell-based, resazurin fluorescence, 24 h, PK04 Diversity Set, profiling panel (AID 1172). Particulars: HepG2 viability, higher = more signal.
The nature of experiment [2]: budding yeast growth changes without added modifier – OD600, strain BY4716, 24 h, basal condition, primary screen (AID 1173). Particulars: S. cerevisiae BY4716 growth, OD600, 24 h; higher = more signal, called active from +8 up or from −8 down.
Experiment [3] is described as follows: viability profiling in MM1S myeloma cells – cell-based, resazurin fluorescence, basal, 24 h, PK04 Diversity Set, profiling panel (AID 1174).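 Note: MM1S multiple myeloma cell line.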 As to conditions: higher = more signal, called active from +8 up or from −8 down. Background: Alamar Blue is a resazurin reagent that responds to reducing activity.
Experiment [4] addresses Dihydroorotate dehydrogenase (quinone), mitochondrial (Plasmodium falciparum (isolate 3D7)) (UniProt Q08210). The experiment can be described thus: inhibition of P. falciparum DHODH – biochemical, C-terminal His tag, absorbance 600 nm, primary screen (AID 1175).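 Note: recombinant parasite enzyme with a five histidine tag at its C terminus.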 Particulars: PfDHODH enzyme, DCIP absorbance 600 nm; higher = more signal, called active from +8 up or from −8 down.

A short description of experiment [5]: inhibition of PAO1 biofilm formation – strain PAO1, LB-PBS medium, absorbance 600 nm, primary screen (AID 1176). Particulars: P. aeruginosa PAO1 growth/biofilm, A600, 12 h; higher = more signal.
Experiment [6] can be described thus: growth modulation of vineyard yeast isolate – strain RM11-1a, OD600, basal, 24 h, primary screen (AID 1177).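 Note: cultures grown under basal conditions with no added stressor.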 Particulars: S. cerevisiae RM11-1a growth, OD600, 24 h; higher = more signal, called active from +8 up or from −8 down.
Experiment [7] in a line: growth of efflux-deficient E. coli DRC39 – strain DRC39, OD650, 24 h, E. coli filamentation inducers, primary screen (AID 1178).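 Note: growth measured as culture turbidity by optical density at 650 nm.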 Particulars: E. coli DRC39 acrAB, higher = more signal, called active from +8 up or from −8 down.
Experiment [8] can be described thus: growth of efflux-deficient E. coli DRC39 – strain DRC39, OD650, 48 h, E. coli filamentation inducers, primary screen (AID 1179).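 Note: screen aims at cell division blockers that make cells filament.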 As to conditions: E. coli DRC39 delta-acrAB growth, higher = more signal, called active from +8 up or from −8 down.
The nature of experiment [9]: viability profiling in RPMI8226 myeloma cells – cell-based, resazurin fluorescence, basal, 24 h, PK04 Diversity Set, profiling panel (AID 1180).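 Note: RPMI8826 multiple myeloma cell line at 5000 cells per well.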 As to conditions: higher = more signal.
In experiment [10] the target is E3 ubiquitin-protein ligase XIAP (Homo sapiens) (UniProt P98170). The experiment can be described thus: small molecules binding XIAP protein – biophysical, small-molecule microarray, fluorescence 635 nm, primary screen (AID 1181).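 Note: score merges 667 nm emission and signal to noise over triplicate slides.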 Particulars: higher = more signal.
The subject of experiment [11] is XIP peptide (Xip251-270) binding. The experiment can be described thus: XIP fragment 251-270 binding compounds – biochemical, small-molecule microarray, fluorescence 635/667 nm, 0.1 µg/mL protein, primary screen (AID 1182). As to conditions: fluorescent protein binding, 635 nm, higher = more signal, called active from +8 up or from −8 down.
Experiment [12] has as its system XIP peptide (Xip251-270). The experiment in a line: compounds binding XIP fragment 251-270 – biochemical, small-molecule microarray, fluorescence 635/667 nm, 0.5 µg/mL protein, primary screen (AID 1183). As to conditions: fluorescence 635 nm, higher = more signal.
Experiment [13] is described as follows: blood-stage malaria parasite viability loss – strain 3D7, DAPI fluorescence, 100 nL, primary screen (AID 1184).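 Note: parasites grown inside human red blood cells in medium with human serum.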 As to conditions: P. falciparum 3D7 growth, 3 d, higher = more signal.
The target of experiment [14] is Homeobox protein Hox-A13 (Mus musculus) (UniProt Q62424). The experiment in a line: disruptors of Hoxa13 oligonucleotide interaction – biochemical, fluorescence polarization, labeled oligonucleotide, primary screen (AID 1185). As to conditions: Hoxa13:DNA binding, 15 min, higher = more signal, called active from +8 up or from −8 down.
Experiment [15] in a line: blockers of DNA damage checkpoint Chk1 activation – imaging, HeLa, hydroxyurea, phospho-Chk1 antibody, percent positive cells, primary screen (AID 1186). Particulars: hydroxyurea-induced phospho-Chk1 immunofluorescence imaging, higher = more signal.
The nature of experiment [16]: blockers of DNA damage checkpoint Chk1 activation – imaging, HeLa, hydroxyurea, phospho-Chk1 nuclear intensity, primary screen (AID 1187). Particulars: hydroxyurea-induced phospho-Chk1 immunofluorescence imaging, higher = more signal.

Activity calls are given as the source filed them. Unless noted, the rule behind the calls is not given here.

E3 ubiquitin-protein ligase XIAP (Homo sapiens), sequence (P98170 whole entry, looked up, the tested form may be a part): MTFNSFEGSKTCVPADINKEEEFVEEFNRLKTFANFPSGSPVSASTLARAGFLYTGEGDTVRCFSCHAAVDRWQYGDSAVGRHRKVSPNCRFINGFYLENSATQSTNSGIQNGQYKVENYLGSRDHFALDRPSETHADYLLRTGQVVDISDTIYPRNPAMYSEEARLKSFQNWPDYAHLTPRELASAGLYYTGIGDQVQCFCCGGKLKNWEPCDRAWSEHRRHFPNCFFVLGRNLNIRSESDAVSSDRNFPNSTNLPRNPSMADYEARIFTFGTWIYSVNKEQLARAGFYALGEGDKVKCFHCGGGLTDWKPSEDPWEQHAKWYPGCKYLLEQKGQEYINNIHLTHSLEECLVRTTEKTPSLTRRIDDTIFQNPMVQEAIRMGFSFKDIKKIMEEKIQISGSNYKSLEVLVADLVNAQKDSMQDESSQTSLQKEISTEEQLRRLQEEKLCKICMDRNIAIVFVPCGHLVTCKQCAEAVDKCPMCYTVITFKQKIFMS
Dihydroorotate dehydrogenase (quinone), mitochondrial (Plasmodium falciparum (isolate 3D7)), sequence (Q08210 whole entry, looked up): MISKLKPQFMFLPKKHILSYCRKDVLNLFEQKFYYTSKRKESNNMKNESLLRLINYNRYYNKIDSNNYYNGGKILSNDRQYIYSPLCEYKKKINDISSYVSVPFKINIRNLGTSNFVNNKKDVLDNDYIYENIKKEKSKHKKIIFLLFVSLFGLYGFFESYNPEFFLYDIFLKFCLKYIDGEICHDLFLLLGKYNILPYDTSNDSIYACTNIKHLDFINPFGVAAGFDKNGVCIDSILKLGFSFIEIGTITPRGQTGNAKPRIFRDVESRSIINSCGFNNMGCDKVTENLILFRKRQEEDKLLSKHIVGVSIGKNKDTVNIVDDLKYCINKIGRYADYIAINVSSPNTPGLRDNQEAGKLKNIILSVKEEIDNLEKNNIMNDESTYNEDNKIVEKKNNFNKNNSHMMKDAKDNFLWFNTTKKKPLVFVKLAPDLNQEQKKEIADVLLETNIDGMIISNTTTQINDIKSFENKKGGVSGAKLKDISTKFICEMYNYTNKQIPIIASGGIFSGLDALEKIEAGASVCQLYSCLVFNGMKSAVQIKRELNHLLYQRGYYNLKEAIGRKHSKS
Homeobox protein Hox-A13 (Mus musculus), sequence (Q62424 whole entry, looked up): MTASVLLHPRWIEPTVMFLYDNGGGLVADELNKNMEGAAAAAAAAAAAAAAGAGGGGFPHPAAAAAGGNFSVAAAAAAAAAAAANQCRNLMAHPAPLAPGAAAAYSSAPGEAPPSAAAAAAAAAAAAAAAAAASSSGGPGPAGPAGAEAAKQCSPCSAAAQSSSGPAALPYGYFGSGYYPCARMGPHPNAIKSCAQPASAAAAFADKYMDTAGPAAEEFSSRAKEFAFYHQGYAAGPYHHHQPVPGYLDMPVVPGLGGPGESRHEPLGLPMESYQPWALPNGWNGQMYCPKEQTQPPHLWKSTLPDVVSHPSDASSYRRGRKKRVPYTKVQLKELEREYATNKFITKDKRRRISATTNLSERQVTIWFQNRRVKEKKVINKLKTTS

With `CCOC(=O)C[C@H]1[C@H](OC(=O)c2ccc(-c3ccccc3)cc2)[C@@H](NC(=O)CC(C)C)c2cc(OCCCO)ccc2N1C(=O)c1ccccc1`, the z-score was -0.6 in experiment [1]; 1.28 (inactive) in experiment [2]; -0.281 (inactive) in experiment [3]; 0.951 (inactive) in [5]; 0.964 (inactive) in experiment [6]; -0.635 (inactive) in experiment [7]. Besides, the z-score in experiment [8] is -0.776 (inactive); in experiment [9], -0.157; in experiment [13], -0.419; in [14] it was -3.33 (inactive); in experiment [15], -0.228 (inactive); in [16] it was -0.0761 (inactive). In addition, the composite z-score in experiment [4] is 0.88 (inactive); in experiment [10], -0.0559; in experiment [11], 0.22 (inactive); in experiment [12], -0.0545.
Regarding `COc1ccc([Si](C)(C)[C@@H]2[C@@H](CCn3cc([C@H](O)c4ccccc4)nn3)O[C@]3(C(=O)N(c4ccccc4)c4ccccc43)[C@H]2C)cc1`, the z-score in experiment [1] was -2.07; in experiment [2] it was -0.284 (inactive); in experiment [3] it was -3.04 (inactive); in [5] it was 1.08 (inactive); in experiment [6], 0.77 (inactive); in experiment [7] it was -0.434 (inactive). Besides, the z-score was -0.502 (inactive) in experiment [8]; -3.15 in [9]; -1.73 in experiment [13]; -3.01 (inactive) in experiment [14]; -0.431 (inactive) in experiment [15]; -0.361 (inactive) in experiment [16]. Also, the composite z-score in experiment [4] is -0.204 (inactive); in experiment [10], -0.131; in experiment [11], -0.17 (inactive); in experiment [12] it was 0.559.
Regarding `COC(=O)[C@@]1(Cc2ccc(OC)cc2)[C@H]2c3cc(C(=O)N4CCCC4)n(Cc4ccc(OC(F)(F)F)cc4)c3C[C@H]2CN1C(=O)c1ccccc1`, the z-score in experiment [1] was -0.0938; in experiment [2], 1.82 (inactive); in experiment [3], -1.43 (inactive); in experiment [5], 0.343 (inactive); in experiment [6] it was 0.755 (inactive); in [7], -0.0079 (inactive). The z-score was 0.513 (inactive) in [8]; -2.54 in [9]; -1.29 in [13]; -2.94 (inactive) in experiment [14]; 0.168 (inactive) in experiment [15]; 0.569 (inactive) in experiment [16]. In addition, the composite z-score in [4] was -0.731 (inactive); in experiment [10], 0.0479; in [11], 0.931 (inactive); in experiment [12], 0.702.
On to `CCOC(=O)C1=C[C@@H](C(C)(C)C)N(S(=O)(=O)c2ccc(C)cc2)[C@H]1c1ccc(C)cc1`, for which the z-score in experiment [1] was -0.473; in [2] it was 1.01 (inactive); in experiment [3], -0.328 (inactive); in [5], 0.148 (inactive); in experiment [6], 0.526 (inactive); in experiment [7], -0.617 (inactive). In addition, the z-score in experiment [8] is -0.823 (inactive); in experiment [9], -2.18; in experiment [13], -2.07; in experiment [14], -0.0064 (inactive); in [15], 0.0978 (inactive); in [16] it was -0.184 (inactive). Further, the composite z-score was -0.186 (inactive) in experiment [4], -0.0017 in experiment [10], 0.177 (inactive) in experiment [11] and 0.325 in experiment [12].
With `CN1C=C(C(=O)OCCS(C)(=O)=O)C(C(=O)OCCS(C)(=O)=O)=CC(c2ccc(CO)cc2)=CC1c1cccs1` (stereo not given), the z-score is 0.0449 in experiment [1]; -3.66 (inactive) in [2]; -0.727 (inactive) in [3]; -0.566 (inactive) in [5]; -0.363 (inactive) in [6]; 0.0198 (inactive) in experiment [7]. Also, the z-score in experiment [8] is -0.0834 (inactive); in experiment [9] it was 0.0779; in experiment [13], -2.58; in experiment [14], -5.46 (inactive); in [15] it was -0.163 (inactive); in experiment [16], -0.265 (inactive). The composite z-score in experiment [4] was -0.927 (inactive); in [10] it was 0.246; in experiment [11], 0.514 (inactive); in experiment [12] it was 0.496.
Turning to `C=CCNC(=O)[C@H]1[C@@H]2C(=O)O[C@@H](c3ccccc3)[C@@H](c3ccccc3)N2[C@@H](c2ccc(OCCO)cc2)[C@]12C(=O)Nc1ccc(C#CCNC(N)=O)cc12`, the z-score is -0.598 in experiment [1]; 2.3 (inactive) in [2]; 0.0869 (inactive) in experiment [3]; 1.99 (inactive) in experiment [5]; 3.25 (inactive) in experiment [6]; -0.575 (inactive) in experiment [7]. Besides, the z-score is -1.22 (inactive) in experiment [8]; 0.687 in experiment [9]; -1.13 in [13]; -3.66 (inactive) in experiment [14]; 0.0622 (inactive) in experiment [15]; 0.183 (inactive) in experiment [16]. Moreover, the composite z-score in [4] is 0.428 (inactive); in [10], -0.163; in [11], 0.952 (inactive); in experiment [12], 0.512.
In the case of `O=C1NC(=O)C2C1C=CC(C(O)c1ccccn1)N2Nc1ccc(Cl)cc1Cl` (stereo not given), the z-score was -1.08 in experiment [1]; -4.1 (inactive) in [2]; -0.837 (inactive) in experiment [3]; 0.931 (inactive) in experiment [5]; 0.351 (inactive) in [6]; -0.587 (inactive) in experiment [7]. The z-score in experiment [8] was -0.534 (inactive); in experiment [9], -1.82; in experiment [13] it was 0.358; in experiment [14], -4.45 (inactive); in experiment [15], -0.133 (inactive); in experiment [16], -0.18 (inactive). The composite z-score was -0.0894 (inactive) in experiment [4], -0.131 in [10], 0.628 (inactive) in experiment [11] and 0.326 in experiment [12].
Consider `O=C1C2C=CC(C(O)c3cc(C(F)(F)F)cc(C(F)(F)F)c3)N(Nc3ccccc3F)C2C(=O)N1c1ccccc1` (stereo not given), for which the z-score in [1] is -2.18; in [2] it was -1.47 (inactive); in experiment [3], -1.09 (inactive); in experiment [5], 1.11 (inactive); in experiment [6], 0.332 (inactive); in [7], -2.31 (inactive). Also, the z-score in [8] is -0.711 (inactive); in experiment [9], -3.04; in [13], 0.915; in [14] it was -2.39 (inactive); in experiment [15] it was 0.563 (inactive); in experiment [16], 0.544 (inactive). The composite z-score in experiment [4] is -0.232 (inactive); in [10], 0.0264; in experiment [11], 1.22 (inactive); in experiment [12], 0.481.
Regarding `COCCOC(=O)N1C(=O)[C@@]2(c3cc(C#CC4=CCCCC4)ccc31)[C@H](C(=O)N1CCCCCCC1)[C@H]1C(=O)O[C@H](c3ccccc3)[C@H](c3ccccc3)N1[C@@H]2c1ccc(OCCO)cc1`, the z-score in [1] was 0.111; in experiment [2], -0.145 (inactive); in [3], -0.341 (inactive); in [5], 2.26 (inactive); in [6], 1.16 (inactive); in experiment [7], -0.427 (inactive). The z-score in [8] was -0.311 (inactive); in experiment [9], 0.169; in [13] it was -2.01; in experiment [14], -15.8 (active); in experiment [15] it was 0.0039 (inactive); in experiment [16], -0.192 (inactive). Also, the composite z-score in [4] was -1.9 (inactive); in experiment [10], 0.144; in experiment [11] it was -0.404 (inactive); in [12], 0.56.
As for `C=C/C=C/[C@@H]1C(=C)CN([C@@H](Cc2ccccc2)C(=O)OC)[C@H]1[C@@H](O)Cc1ccccc1`, the z-score was 0.779 in [1]; -1.03 (inactive) in [2]; -0.196 (inactive) in experiment [3]; 0.106 (inactive) in experiment [5]; 0.774 (inactive) in [6]; 0.18 (inactive) in experiment [7]. Also, the z-score in experiment [8] was -0.45 (inactive); in experiment [9], -0.697; in [13], 0.135; in experiment [14] it was -1.8 (inactive); in [15] it was -0.176 (inactive); in experiment [16], 0.221 (inactive). For the same molecule, the composite z-score in experiment [4] is 0.0865 (inactive); in experiment [10], -0.0349; in experiment [11] it was 0.661 (inactive); in experiment [12], 0.58.

Source of the values: PubChem BioAssay.
